IEC-6 cytotox: cytotoxicity in IEC-6 intestinal epithelial cells, primary screen, cytotoxicity control for KLF5 inhibitor project, cell-based, luminescence; IEC-6 cytotoxicity, luminescence viability; inhibition, % at 5 µM; 0.78% of 290,000 active; in the data active = inhibition above about 22%
KLF5 inh: KLF5 expression inhibitors, primary screen, DLD-1 cells, luminescence | DLD-1 KLF5 promoter-luciferase reporter | inhibition, % at 5 µM | 0.23% of 290,000 active;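 active = inhibition above a per-plate limit of that plate's mean compound inhibition plus 3 SD, cut at about 60% in these data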;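 note: higher means less KLF5 promoter-driven luciferase light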
Ba/F3 V617F tox: reduced viability of JAK2V617F-dependent Ba/F3 cells, primary screen, JAK2V617F inhibitor project, cell-based, Ba/F3 EpoR-JAK2V617F, luminescence | 1.1% of 220,000 active | inhibition, % at 5.6 µM | ATP luminescence | AID 1446, 2008;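 active = inhibition above the campaign mean plus 3 SD over all tested compounds, cut at about 24% in these data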;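 note: cytokine-independent growth of Ba/F3 cells driven by EpoR plus mutant JAK2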
BaF3 parental: parental Ba/F3 cell viability inhibition, counter-screen for JAK2V617F inhibitor project, murine pro-B, CellTiter-Glo luminescence | CellTiter-Glo ATP luminescence | inhibition, % at 5.6 µM | 1.1% of 220,000 active | AID 1486, 2009;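 active = inhibition above a per-campaign cutoff, the mean inhibition of all tested compounds plus 3 SD, cut at about 27% in these data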
APP 5UTR inh: inhibitors of APP translation via 5'UTR reporter, primary screen, APP 5'UTR luciferase, SH-SY5Y cells. SH-SY5Y APP 5'UTR-luciferase reporter, luminescence. inhibition, % at 2 µM. 0.82% of 190,000 active. AID 1285, 2008;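 active = inhibition above a set limit, derived from the sample mean plus 3 SD, cut at about 45% in these data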
A number is an active result; – = inactive; · = no result given. Sampled rows, rich in hits. Any-hit rate of the full collection: about 1.9%.

SMILES	IEC-6 cytotox	KLF5 inh	Ba/F3 V617F tox	BaF3 parental	APP 5UTR inh
Cc1ccc(S(=O)(=O)N2CCOCC2)cc1C(=O)NC(=S)N1CC(C)OC(C)C1 (stereo not given)	–	–	–	–	·
COc1ccc(Cl)cc1S(=O)(=O)N1CCN=C1Cc1ccccc1	–	–	·	·	·
CNc1nc(-c2ccccn2)nnc1-c1ccccc1	–	–	–	–	–
O=C(Nc1ccc2oc(-c3cccnc3)nc2c1)c1ccc([N+](=O)[O-])o1	–	–	–	–	60
CN(Cc1ccccc1)Cc1nc2c(c(=O)n(C)c(=O)n2C)n1CCc1ccccc1	–	–	–	–	–
COc1ccc(/C=N/N(C)C2=NS(=O)(=O)c3ccccc32)cc1	–	–	·	·	·
COc1ccc(C(=O)C(CN2CCOCC2)c2ccccc2)cc1 (stereo not given)	–	–	90.1	41.8	89.7
Cc1ccc(S[C@@H](CCN2CC[C@H](C(C)(C)C)CCC2=O)c2ccccc2)cc1	–	–	·	·	·
CSc1sc(C(=O)NC(=O)NCc2ccncc2)c(C)c1-c1ccon1	–	–	–	–	·
CCN(CC)S(=O)(=O)c1cc(NC(=O)C(=O)c2c(-c3ccccc3)cc3ccccn23)ccc1C	–	–	–	–	93
COc1ccc(N2CC(O)(c3ccc(OC(F)F)cc3)[N+]3=C2CCCC3)cc1 (stereo not given)	–	–	–	–	–
O=C(NNC1=Nc2cccc3cccc1c23)c1ccc(Br)cc1	–	–	–	–	–
COc1ccc(-c2csc3ncnc(N4CCN(c5ccccc5[N+](=O)[O-])CC4)c23)cc1	–	–	·	·	·
COc1ccc(OCC(=O)NNC(=O)c2cccc(S(=O)(=O)N(C)C)c2)cc1	–	–	–	–	50
Cc1cc(C)cc(NC(=S)NCCN(C2CCCCC2)C2CCCC2)c1	–	–	–	72	–
CC(C)(C)Nc1nc(C(N)=O)nc(N2CCOCC2)n1	–	–	–	–	60.0
CC[n+]1c(/C=C/c2ccc(OC)c(OC)c2)ccc2ccccc21	–	–	·	·	·
C=CCC(C#Cc1ccccc1)[N+](C)(C)CC=C (stereo not given)	–	–	41	50	–
CC1CCCN(c2ccc([N+](=O)[O-])cc2C(=O)c2ccccc2)C1 (stereo not given)	45	–	77	79	94
Cc1ccc(-c2nc(CS(=O)CC(=O)NCc3ccc4c(c3)OCO4)c(C)o2)cc1 (stereo not given)	–	–	·	·	·
C[n+]1ccccc1/C=C1\Sc2ccccc2N1CCO	–	–	·	·	·
COc1ccccc1CCC(=O)N(C)C1CCCN(Cc2ccccc2F)C1 (stereo not given)	–	–	·	·	·
Cc1ccc(C(=O)NC2CCS(=O)(=O)C2)cc1S(=O)(=O)N1CCCCCC1 (stereo not given)	–	–	–	–	–
CCC(=O)NC(c1cccs1)c1cc([N+](=O)[O-])c2cccnc2c1O (stereo not given)	–	–	–	–	·
COc1ccc(O)c(/C=N/NC(=S)Nc2cccc(S(=O)(=O)N(C)C)c2)c1	–	–	–	–	60
SMILES	IEC-6 cytotox	KLF5 inh	Ba/F3 V617F tox	BaF3 parental	APP 5UTR inh
CC(C)=CCC/C(C)=C/CCC(C)NCCN1CCNCC1 (stereo not given)	33.8	–	–	–	–
CC1CCC(C(C)C)C(OC(=O)Cn2c(-c3ccc(Cl)cc3)[n+](C)c3ccccc32)C1 (stereo not given)	–	–	98.7	95.2	·
CC(=O)Oc1cccc(N2C(=O)c3ccc(C(=O)Nc4c[nH]c(=O)[nH]c4=O)cc3C2=O)c1	–	–	–	–	–
CN(C)c1cc[n+](CC(=O)c2ccc(Br)cc2)cc1	–	–	51	56	–
COc1ccccc1Nc1nc(N)nc(CSC(=S)N2CCCCC2)n1	–	–	–	–	·
Cc1ccc(S(=O)(=O)NCCn2cnc([N+](=O)[O-])n2)cc1	–	–	·	·	·
Cc1ccc(NC(=O)c2cc(N3C(=O)C=CC3=O)ccc2N2CCOCC2)cc1Cl	–	–	–	–	77
COc1ccc(CNCC(O)COc2cccc3c2OC(C)(C)C3)cc1 (stereo not given)	–	–	–	28.7	–
CC(C)c1ccc(S(=O)(=O)/N=C2/C=C(Sc3ncn[nH]3)C(=O)c3ccccc32)cc1	38.7	–	53.6	73.6	–
CC(C)(C)c1ccc(S(=O)(=O)/N=C2\C=C(NS(=O)(=O)c3ccccc3)C(=O)c3ccccc32)cc1	–	–	·	·	·
O=C(c1ccc(Cl)cc1)C(Cn1cncn1)C(Sc1ccccc1)c1ccccc1 (stereo not given)	–	–	–	–	50.8
Cc1cc(C)c2ccc(=O)n(CC(=O)N/N=C/c3ccccc3Cl)c2n1	–	–	–	–	·
Nc1c(Cl)ncnc1N/N=C/c1ccccn1	–	–	–	–	92.0
O=C(NC1CCCCC1)N1CCC(n2c(=O)[nH]c3ccccc32)CC1	·	·	·	·	–
Cc1nc(N2CCCCC2)c2c(C)c(C(=O)Nc3ccc4c(c3)OCCO4)sc2n1	–	–	·	·	·
O=C(NCc1ccc(F)cc1)C1CCN(S(=O)(=O)c2cccc3nonc23)CC1	–	–	·	·	·
O=S(=O)(c1ccccc1F)N1CCc2ccccc2C1	–	–	·	·	·
CCCCNC(C(=O)Nc1cccc(S(=O)(=O)N2CCOCC2)c1)c1ccccc1 (stereo not given)	–	–	–	35.9	–
O=C(/C=C/c1ccc(O)c(O)c1)c1ccccc1O	–	–	84	40	·
O=C(NC1CCCC1)c1sc(=S)n2c1[nH]c(=O)c1ccccc12	–	–	–	–	–
COc1cc(Cl)ccc1OCc1cc(C(=O)N(C)CCc2cnn(C)c2)no1	–	–	·	·	·
COC(=O)CCC(=O)c1oc2ccc(OC)cc2c1N	–	–	–	–	64
Nc1ccc(-c2nc3ccccc3[nH]2)cc1	–	–	–	–	–
COc1ccc(/C=N/OC(=O)Nc2ccccc2OC)cc1	35	–	–	–	–
CCCCn1c(CN2CCN(c3ccccc3)CC2)nc2c1c(=O)n(C)c(=O)n2C	–	–	–	29	–
SMILES	IEC-6 cytotox	KLF5 inh	Ba/F3 V617F tox	BaF3 parental	APP 5UTR inh
CCOc1ccccc1C1CC(=O)NC2=C1C(=O)CCC2 (stereo not given)	–	–	–	–	–
COc1ccc(NC2CCCN(C(=O)c3ccc4[nH]c(C)c(C)c4c3)C2)cc1OC (stereo not given)	–	–	·	·	·
COc1ccc(C2=NOC(C(=O)NCc3ccccc3)C2)cc1 (stereo not given)	27.1	–	–	–	–
CCN(CC1COc2ccccc2O1)C(=S)Nc1ccc(F)cc1 (stereo not given)	–	–	33.9	31.1	–
CSc1ccc(/C=C(\NC(=O)c2ccc(C)cc2)C(=O)NN)cc1	–	–	–	57	·
Cc1ccc2c(c1)nnn2C1CCN(S(=O)(=O)c2ccc(C(=O)N3C(C)CCCC3C)cc2)CC1 (stereo not given)	–	–	50.8	57.7	–
C/C(=N\NC(=O)c1c[nH]c2ccccc12)c1ccccn1	–	–	–	–	47
COc1ccc(NC(=O)CSc2nc3ccccc3c3nc4ccccc4n23)cc1	–	–	–	–	81

Screening data: PubChem BioAssay, several laboratories
